{"source": "PubChem BioAssay", "note": "Activity calls are given as the source filed them. Rule as the data show it: active = fold change permeability below about 0.7 or above about 1.3; inactive = in between."}
{"test": "compounds altering in vitro BBB leakiness – cell-based, FITC-avidin fluorescence, HTS, primary screen (AID 1963498); also: test concentration not given here", "settings": "brain endothelial barrier, actives lie on both sides"}
{"smiles": "CN1CCN(C(c2ccccc2)c2ccc(Cl)cc2)CC1", "note": "(centres undefined)", "fold change permeability": "1.7 (active)"}
{"smiles": "CCN(CC)CCOC(=O)c1ccc(N)cc1", "fold change permeability": "0.8 (inactive)"}
{"smiles": "CC(C)(C)C(=O)Oc1ccc(S(=O)(=O)Nc2ccccc2C(=O)NCC(=O)O)cc1", "fold change permeability": "0.7 (active)"}
{"smiles": "C[N+](C)(C)CC=O", "fold change permeability": "1.1 (inactive)"}
{"smiles": "Clc1ccccc1C(c1ccccc1)(c1ccccc1)n1ccnc1", "fold change permeability": "1.2 (inactive)"}
{"smiles": "COC(=O)C1=C(C)NC(C)=C(C(=O)OC)C1c1cccc(NC(=O)NCCCN2CCC(c3cccc(OC)c3)CC2)c1", "fold change permeability": "1.2 (inactive)"}
{"smiles": "C=C(Cc1ccccc1Cl)C(=O)OCC", "fold change permeability": "1 (inactive)"}
{"smiles": "OC[C@H]1O[C@@H](n2cnc3c(N[C@H]4CCC[C@@H]4O)ncnc32)[C@H](O)[C@@H]1O", "fold change permeability": "1 (inactive)"}
{"smiles": "C=Cc1c(C)c2cc3[nH]c(cc4nc(cc5nc(cc1[nH]2)C(C)=C5CCC(=O)O)C(CCC(=O)O)=C4C)c(C)c3C=C", "fold change permeability": "1 (inactive)"}
{"smiles": "CC(C)(C)c1ccc(C(=O)Nc2ccc(Nc3ccccc3)cc2)cc1", "fold change permeability": "1 (inactive)"}
{"smiles": "O=c1cc(-c2ccc([N+](=O)[O-])cc2)nc2c(-c3ccc(Cl)cc3)c(Cc3ccccc3)[nH]n12", "fold change permeability": "1.2 (inactive)"}
{"smiles": "Cc1ccc(Cl)c(Nc2ccccc2C(=O)O)c1Cl", "fold change permeability": "1.3 (active)"}
{"smiles": "C[C@@](Cc1ccc(O)c(O)c1)(NN)C(=O)O", "fold change permeability": "1.2 (inactive)"}
{"smiles": "CCN1C(=O)C=CC1=O", "fold change permeability": "1 (inactive)"}
{"smiles": "CC(=O)C(C)=O", "fold change permeability": "1.1 (inactive)"}
{"smiles": "CNCC(O)c1ccc(O)c(O)c1", "note": "(centres undefined)", "fold change permeability": "0.8 (inactive)"}
{"smiles": "CC(=O)O[C@H]1C[C@@]2(C)[C@@H](C[C@@H](O)[C@H]3[C@@]4(C)CC[C@@H](O)[C@@H](C)[C@@H]4CC[C@@]32C)/C1=C(\\CCC=C(C)C)C(=O)O", "fold change permeability": "1 (inactive)"}
{"smiles": "C[N+](C)(C)CCOC(N)=O", "fold change permeability": "0.9 (inactive)"}
{"smiles": "O=C(CCc1ccc(O)cc1)c1c(O)cc(O)cc1O", "fold change permeability": "1 (inactive)"}
{"smiles": "CC(C)(O)[C@@H]1CC[C@](C)([C@H]2[C@@H](O)C[C@@]3(C)[C@@H]4C[C@H](O)[C@H]5C(C)(C)[C@@H](O)CC[C@@]56C[C@@]46CC[C@]23C)O1", "fold change permeability": "1 (inactive)"}
{"smiles": "Oc1ccc(/C=C/c2cc(O)cc(O)c2)cc1", "fold change permeability": "1.7 (active)"}
{"smiles": "C[C@H](NC(=O)CNC(=O)c1cccc(Cl)c1)c1ccccc1", "fold change permeability": "1.1 (inactive)"}
{"smiles": "COC(=O)C1=CO[C@@H](O)[C@@H]2C(CO)=CC[C@H]12", "fold change permeability": "1.1 (active)"}
{"smiles": "Cn1c(=O)c2c(nc(/C=C/c3cccc(Cl)c3)n2C)n(C)c1=O", "fold change permeability": "1.6 (active)"}
{"smiles": "CCCCCCCCCCCC(=O)c1c(O)c(C(=O)CCCCCCCCCCC)c(O)c(C2CC(c3ccc(O)cc3)Oc3cc(O)ccc32)c1O", "note": "(centres undefined)", "fold change permeability": "1.4 (active)"}
{"smiles": "NC(N)=Nc1nc(CSCC/C(N)=N/S(N)(=O)=O)cs1", "fold change permeability": "0.9 (inactive)"}
{"smiles": "CC(C[N+](C)(C)C)OC(N)=O", "note": "(centres undefined)", "fold change permeability": "1 (inactive)"}
{"smiles": "O=C1NC(=O)C(Cc2ccc3cc(OCc4ccccc4F)ccc3c2)S1", "note": "(centres undefined)", "fold change permeability": "1.3 (active)"}
{"smiles": "O=C(O)C1=CCCNC1", "fold change permeability": "1 (inactive)"}
{"smiles": "Brc1c(NC2=NCCN2)ccc2nccnc12", "fold change permeability": "1.6 (active)"}
{"smiles": "CC(C)(N)C(=O)N[C@H](COCc1ccccc1)C(=O)N1CCC2(CC1)CN(S(C)(=O)=O)c1ccccc12", "fold change permeability": "1.8 (active)"}
{"smiles": "CCCCCCCCCCCCCCCCCCOC[C@H](COP(=O)([O-])OCC[N+](C)(C)C)OC", "fold change permeability": "1.5 (active)"}
{"smiles": "COCc1nc2c([nH]1)c(=O)n(C)c(=O)n2CC(C)C", "fold change permeability": "0.8 (inactive)"}
{"smiles": "CN(C)c1ccccc1CN1CCCN(Cc2ccccc2N(C)C)C1c1ccncc1", "fold change permeability": "1.1 (inactive)"}
{"smiles": "CCCc1c(OCCCOc2ccc(OCC(=O)O)cc2)ccc(C(C)=O)c1O", "fold change permeability": "1.3 (active)"}
{"smiles": "O=C(O)Cn1c(C(=O)Nc2nc(-c3ccccc3Cl)cs2)cc2ccccc21", "fold change permeability": "1.3 (active)"}
{"smiles": "N=C(N)SCCN", "fold change permeability": "1.1 (inactive)"}
{"smiles": "COc1ccccc1OCCNCC(O)COc1cccc2[nH]c3ccccc3c12", "note": "(centres undefined)", "fold change permeability": "1.7 (active)"}
{"smiles": "CCCCCN(CCCOC)C(=O)C(CCC(=O)O)NC(=O)c1ccc(Cl)c(Cl)c1", "note": "(centres undefined)", "fold change permeability": "1 (inactive)"}
